Assay outcomes deposited in PubChem BioAssay by National Center for Advancing Translational Sciences (NCATS).
Lassa entry – inhibitors of Lassa virus binding or entry into cells | AID 720533 | actives 4.1% (n = 18,000) | Lassa virus pseudotyped entry inhibition, cell-based qHTS | Potency, µM (titrated, usually from 49.2 µM), hits mostly inhibitors
MARV entry inh – blocks Marburg virus binding or cell entry | Potency, µM (top dose mostly 49.2 µM), actives largely listed as inhibitors | actives 6.5% (n = 18,000) | Marburg virus pseudotype entry/binding inhibition, cell-based
Hits are given with their value; i = inactive; ? = inconclusive; nt = no result shown; ! = not active in a repeat; [ ] = dose if it differs, or a comment. Compounds with a hit are over-represented: about 7.1% of the library has one in this group of screens. Calls follow the shape of the full dose curve; tested in HEK293 cells.

SMILES	Lassa entry	MARV entry inh
O=C(CCCN1CCC(n2c(=O)[nH]c3ccccc32)CC1)c1ccc(F)cc1	i	i
CC[C@@H]1/C=C/C=C/C[C@H](C)[C@@H](O)[C@](C)(O)C(=O)[C@H](C)[C@@H](O)[C@H](C)C(=O)[C@H](C)[C@@H](O)[C@H](C)/C=C/C(=O)O[C@H]2[C@@H](C)[C@@H](CC1)O[C@@]1(CC[C@@H](C)[C@@H](C[C@H](C)O)O1)[C@@H]2C	39.8µM	10µM
Nc1ccn(C2OC(CO)C(O)C2O)c(=O)n1 (centres undefined)	1.26µM!	1µM!
CCCN1CCC(Oc2cc(Nc3nc(Nc4cccc(F)c4C(N)=O)c4cc[nH]c4n3)c(OC)cc2Cl)CC1	?	9.96µM
O=c1[nH]c2ccccc2n1C1CCN(Cc2ccc(-c3[nH]c4cc5ncnc5cc4nc3-c3ccccc3)cc2)CC1	18µM	7.1µM
CCOC(=O)C(CCc1ccccc1)NC(C)C(=O)N1CCCC1C(=O)O (centres undefined)	i	i
COc1ccc(O[C@H]2C=C[C@@H](c3ccccc3)O[C@H]2COC(=O)CCC(C)=NO[C@H](C)c2cn([C@H](CO)Cc3ccccc3)nn2)cc1	i[8.59 µM]	i[8.59 µM]
CCc1cc(Cl)c(OC)c(C(=O)NC[C@@H]2CCCN2CC)c1O	?	4.5µM
COc1ccc(-c2nc3cc(C)ccc3cc2CN(C(=O)c2cc(C)nn2C)C2CC2)cc1OC	?	i
CC1=CC(=O)c2ccccc2C1=O	?	10µM!
COC(=O)[C@H](NC(=O)c1cc(-c2ccccc2)nc2ccccc12)c1ccccc1	?	i
CC(CN(C)C)CN1c2ccccc2Sc2ccc(C(F)(F)F)cc21 (centres undefined)	32µM	10µM
CC(C)C[C@H](NC(=O)[C@H](CC(C)C)NC(=O)[C@H](Cc1ccccc1)NC(=O)[C@@H](N)CO)C(=O)N[C@@H](CCCNC(=N)N)C(=O)N[C@@H](CC(N)=O)C(=O)N1CCC[C@H]1C(=O)N[C@@H](CC(N)=O)C(=O)N[C@@H](CC(=O)O)C(=O)N[C@@H](CCCCN)C(=O)N[C@@H](Cc1ccc(O)cc1)C(=O)N[C@@H](CCC(=O)O)C(=O)N1CCC[C@H]1C(=O)N[C@@H](Cc1ccccc1)C(=O)O	i	i
CC(C)(C)NC[C@@H](O)COc1cccc2[nH]c(C#N)cc12	i	i
CC(C)(Cc1c[nH]c2ccccc12)NCC(O)COc1ccccc1C#N (centres undefined)	?	7.9µM
COc1ccc2c(c1)O[C@@H](c1cccc(C(F)(F)F)c1)[C@H](OC(=O)NC1CCCC1)C2=O	i	?
CCCCCc1cc(O)c2c(c1)OC(C)(C)c1ccc(C)cc1-2	31.6µM	?
COCOc1ccccc1C(=O)/C=C/c1ccccc1	i	i
COc1ccc2c(c1)N(C[C@H](C)CN(C)C)c1ccccc1S2	i	?
NCCO/C=C/[C@H](N)C(=O)O	i	i
CC(=O)Nc1cccc(C#Cc2cncnc2Nc2ccc(OCc3cccc(F)c3)c(Cl)c2)c1	nt	13µM
CC(C)C(=O)NCC1CCC2(CCN(Cc3ccc(-c4ccccc4Cl)o3)CC2)O1 (centres undefined)	i	i
COC(=O)C1CCN(c2nc(CN(C)C3CCOC3)nc3cc(OC)c(OC)cc23)CC1 (centres undefined)	i	i
OCCN1C[C@H](O)[C@@H](O)[C@H](O)[C@H]1CO	i	i
C=C1C(=O)O[C@@H]2C3OC3(C)CC/C=C(\C)CC[C@@H]12 (some centres undefined)	i	i
SMILES	Lassa entry	MARV entry inh
CCN1C(=NCCc2cccnc2)N[C@H](CCc2ccccc2)[C@H](C(=O)OC)[C@H]1C	i[8.59 µM]	i[8.59 µM]
CC(=O)OCC(=O)[C@]1(O)C(C)CC2C3CCC4=CC(=O)C=C[C@@]4(C)[C@]3(F)C(O)C[C@@]21C (some centres undefined)	i	i
CC(C)COCC(CN(Cc1ccccc1)c1ccccc1)N1CCCC1 (centres undefined)	14µM!	6.3µM
CCN(CC)CCNC(=O)c1cnn(-c2ncc3c(n2)-c2ccc(OC)cc2CC3)c1C	?	13µM
Fc1ccc(-c2c(-c3ccncc3)nc3n2CCS3)cc1	i	?
CCCN(CCC)Cc1cc(=O)oc2cc(OC)c(Cl)cc12	?	i
C[C@@H](CN(C)C)CN1c2ccccc2Sc2ccccc21	?	11µM
CO[C@@H]1[C@@H](OC(N)=O)[C@@H](O)[C@H](Oc2ccc3c(O)c(NC(=O)c4ccc(O)c(CC=C(C)C)c4)c(=O)oc3c2C)OC1(C)C	i	i
CN[C@@]1(c2ccccc2Cl)CCCCC1=O	i	i
COC(=O)c1nnc(N[C@@H](Cc2c[nH]c3ccccc23)C(=O)OC)nc1C(=O)OC	i	i
COc1ccc(CN2CCCC(c3nc(-c4ccncc4)ncc3-c3ccccc3C)C2)c(OC)c1 (centres undefined)	17.8µM	3.55µM
O=C(O)c1cccc(-c2noc(-c3ccccc3F)n2)c1	8.91µM	3.16µM
Cc1c(C(=O)NCCc2ccccn2)cnn1-c1nccc(-c2cccs2)n1	i	i
CN(C)CC(O)Cn1c2ccc(Br)cc2c2cc(Br)ccc21 (centres undefined)	22µM	7.9µM
O=C(O[C@@H]1Cc2c(O)cc(O)cc2OC1c1ccc(O)c(O)c1)c1cc(O)c(O)c(O)c1 (some centres undefined)	i	13µM
O=C1C(Cl)=C(NCCN2CCOCC2)C(=O)c2ncccc21	11µM	13µM
CC(=O)N[C@H]1[C@@H](O[C@@H](C)C(=O)O)[C@H](O)[C@H](CO)O[C@@H]1O	i	i
Nc1cccc2c(N)cccc12	i	i
